Laboratory results taken from PubChem BioAssay AID1159580 (chemical genetic matrix, 2015).
Out of some 5,500 compounds screened, about 2,000 (36%) were called active. About 18% were inconclusive and are not listed. No stated cut-off is given here; in the data, active means normalized growth mostly below about 0.91 (no sharp cut-off); inconclusive means no clear call, values can overlap the other calls; inactive means mostly above about 0.92. The list shows a part of the results.

Test: chemical genetic growth profiling, strain panel (AID 1159580);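 further: tested at 20 µM; growth read once vehicle control cultures reached saturation at 30 °C; 1 = growth at the plate median or of vehicle wells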
Conditions: growth OD

Measured: normalized growth

Nc1ccc(S(=O)(=O)Nc2ncccn2)cc1
inactive: S. cerevisiae deletion strains, locus YJR066W, strain TOR1, stronger effect = lower value 0.92 | S. cerevisiae deletion strains, locus YJR075W, strain HOC1, stronger effect = lower value 0.992 | S. cerevisiae deletion strains, locus YKL009W, strain mrt4, stronger effect = lower value 1.01 | S. cerevisiae deletion strains, locus YKL068W, stronger effect = lower value 0.989 | S. cerevisiae deletion strains, locus YKL085W, strain MDH1 (second series), stronger effect = lower value 0.996 | S. cerevisiae deletion strains, locus YKL085W, strain MDH1, stronger effect = lower value 0.996 | S. cerevisiae deletion strains, locus YKL160W, strain elf1, stronger effect = lower value 1.01 | S. cerevisiae deletion strains, locus YKL190W, strain CNB1, stronger effect = lower value 0.989 | S. cerevisiae deletion strains, locus YKR001C, strain vps1, stronger effect = lower value 1 | S. cerevisiae deletion strains, locus YKR026C, strain gcn3, stronger effect = lower value 0.966 | S. cerevisiae deletion strains, locus YKR091W, strain srl3, stronger effect = lower value 0.978 | S. cerevisiae deletion strains, locus YLL001W, strain dnm1, stronger effect = lower value 0.977 | S. cerevisiae deletion strains, locus YLL026W, stronger effect = lower value 0.999 | S. cerevisiae deletion strains, locus YLL041C, strain sdh2, stronger effect = lower value 0.997 | S. cerevisiae deletion strains, locus YLR027C, strain aat2, stronger effect = lower value 0.983 | S. cerevisiae deletion strains, locus YLR039C, strain RIC1, stronger effect = lower value 0.999 | S. cerevisiae deletion strains, locus YLR058C, strain SHM2, stronger effect = lower value 0.976 | S. cerevisiae deletion strains, locus YLR102C, strain apc9, stronger effect = lower value 0.993 | S. cerevisiae deletion strains, locus YLR113W, strain HOG1, stronger effect = lower value 0.973 | S. cerevisiae deletion strains, locus YLR221C, strain rsa3, stronger effect = lower value 0.968 | S. cerevisiae deletion strains, locus YLR258W, strain gsy2, stronger effect = lower value 0.98 | S. cerevisiae deletion strains, locus YLR262C, strain YPT6 (second series), stronger effect = lower value 0.981 | S. cerevisiae deletion strains, locus YLR262C, strain YPT6, stronger effect = lower value 0.974 | S. cerevisiae deletion strains, locus YLR268W, strain sec22, stronger effect = lower value 1.05 | S. cerevisiae deletion strains, locus YLR320W, strain mms22, stronger effect = lower value 0.982 | S. cerevisiae deletion strains, locus YLR330W, strain CHS5, stronger effect = lower value 0.994 | S. cerevisiae deletion strains, locus YLR342W, strain FKS1 (second series), stronger effect = lower value 1.01 | S. cerevisiae deletion strains, locus YLR342W, strain FKS1, stronger effect = lower value 0.992 | S. cerevisiae deletion strains, locus YLR357W, strain rsc2, stronger effect = lower value 0.939 | S. cerevisiae deletion strains, locus YLR370C, strain arc18, stronger effect = lower value 0.982 | S. cerevisiae deletion strains, locus YLR384C, strain iki3, stronger effect = lower value 0.994 | S. cerevisiae deletion strains, locus YLR418C, strain cdc73, stronger effect = lower value 0.997 | S. cerevisiae deletion strains, locus YML016C, strain PPZ1, stronger effect = lower value 0.988 | S. cerevisiae deletion strains, locus YML032C, strain rad52, stronger effect = lower value 1.01 | S. cerevisiae deletion strains, locus YML120C, strain ndi1, stronger effect = lower value 0.969 | S. cerevisiae deletion strains, locus YML124C, strain tub3, stronger effect = lower value 1 | S. cerevisiae deletion strains, locus YMR058W, strain fet3, stronger effect = lower value 1.01 | S. cerevisiae deletion strains, locus YMR078C, strain ctf18, stronger effect = lower value 0.985 | S. cerevisiae deletion strains, locus YMR125W, strain sto1, stronger effect = lower value 0.955 | S. cerevisiae deletion strains, locus YMR129W, stronger effect = lower value 0.983 | S. cerevisiae deletion strains, locus YMR205C, strain PFK2, stronger effect = lower value 0.985 | S. cerevisiae deletion strains, locus YMR223W, strain ubp8, stronger effect = lower value 0.976 | S. cerevisiae deletion strains, locus YMR231W, strain pep5, stronger effect = lower value 0.979 | S. cerevisiae deletion strains, locus YMR307W, strain GAS1, stronger effect = lower value 1 | S. cerevisiae deletion strains, locus YNL067W, strain RPL9B, stronger effect = lower value 0.99 | S. cerevisiae deletion strains, locus YNL071W, strain lat1, stronger effect = lower value 0.969 | S. cerevisiae deletion strains, locus YNL153C, strain GIM3, stronger effect = lower value 0.987 | S. cerevisiae deletion strains, locus YNL183C, strain NPR1, stronger effect = lower value 0.942 | S. cerevisiae deletion strains, locus YNL209W, strain ssb2, stronger effect = lower value 0.967 | S. cerevisiae deletion strains, locus YNL233W, strain BNI4, stronger effect = lower value 0.994 | S. cerevisiae deletion strains, locus YNL248C, strain rpa49, stronger effect = lower value 0.974 | S. cerevisiae deletion strains, locus YNL250W, strain rad50, stronger effect = lower value 1 | S. cerevisiae deletion strains, locus YNL271C, strain bni1, stronger effect = lower value 0.998 | S. cerevisiae deletion strains, locus YNL298W, strain CLA4, stronger effect = lower value 1 | S. cerevisiae deletion strains, locus YNL307C, strain MCK1, stronger effect = lower value 1 | S. cerevisiae deletion strains, locus YNL322C, strain KRE1 (second series), stronger effect = lower value 0.959 | S. cerevisiae deletion strains, locus YNR049C, strain mso1, stronger effect = lower value 0.98 | S. cerevisiae deletion strains, locus YNR052C, strain pop2, stronger effect = lower value 0.995 | S. cerevisiae deletion strains, locus YOL006C, strain TOP1, stronger effect = lower value 0.968 | S. cerevisiae deletion strains, locus YOL012C, strain htz1 1.31 | S. cerevisiae deletion strains, locus YOL147C, strain pex11, stronger effect = lower value 1 | S. cerevisiae deletion strains, locus YOR001W, strain rrp6, stronger effect = lower value 0.948 | S. cerevisiae deletion strains, locus YOR061W, strain CKA2, stronger effect = lower value 0.968 | S. cerevisiae deletion strains, locus YOR069W, strain VPS5, stronger effect = lower value 1 | S. cerevisiae deletion strains, locus YOR070C, strain gyp1, stronger effect = lower value 0.991 | S. cerevisiae deletion strains, locus YOR080W, strain dia2, stronger effect = lower value 0.972 | S. cerevisiae deletion strains, locus YOR083W, strain WHI5, stronger effect = lower value 0.964 | S. cerevisiae deletion strains, locus YOR106W, strain vam3, stronger effect = lower value 0.981 | S. cerevisiae deletion strains, locus YOR136W, strain idh2, stronger effect = lower value 0.983 | S. cerevisiae deletion strains, locus YOR144C, strain elg1, stronger effect = lower value 0.996 | S. cerevisiae deletion strains, locus YOR184W, strain ser1, stronger effect = lower value 0.994 | S. cerevisiae deletion strains, locus YOR231W, strain MKK1, stronger effect = lower value 0.978 | S. cerevisiae deletion strains, locus YOR265W, strain rbl2, stronger effect = lower value 1.02 | S. cerevisiae deletion strains, locus YOR270C, strain vph1, stronger effect = lower value 0.919 | S. cerevisiae deletion strains, locus YOR290C, strain snf2, stronger effect = lower value 0.974 | S. cerevisiae deletion strains, locus YOR316C, strain cot1, stronger effect = lower value 0.984 | S. cerevisiae deletion strains, locus YPL051W, strain arl3, stronger effect = lower value 1.01 | S. cerevisiae deletion strains, locus YPL055C, strain LGE1, stronger effect = lower value 0.939 | S. cerevisiae deletion strains, locus YPL078C, strain atp4, stronger effect = lower value 0.992 | S. cerevisiae deletion strains, locus YPL106C, strain sse1, stronger effect = lower value 0.983 | S. cerevisiae deletion strains, locus YPL240C, strain hsp82, stronger effect = lower value 0.99 | S. cerevisiae deletion strains, locus YPL241C, strain CIN2, stronger effect = lower value 0.996 | S. cerevisiae deletion strains, locus YPL256C, strain CLN2, stronger effect = lower value 0.968 | S. cerevisiae deletion strains, locus YPR119W, strain clb2, stronger effect = lower value 0.983 | S. cerevisiae deletion strains, locus YPR141C, strain kar3, stronger effect = lower value 0.983 | S. cerevisiae deletion strains, locus YPR163C, strain tif3, stronger effect = lower value 1 | S. cerevisiae deletion strains, locus YPR167C, strain met16, stronger effect = lower value 0.989 | S. cerevisiae deletion strains, strain wtn01, stronger effect = lower value 1.01 | S. cerevisiae strains, strain wild type, stronger effect = lower value 0.988
